Measurements reported in PubChem BioAssay (NCI).
The panel holds about 83,000 compounds, 20% with a hit somewhere; the sample as a whole holds those more often.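 Percent growth is the endpoint: 0 to 100 indicates growth inhibition (40 means 60% inhibition), 0 means no net growth, and negative values indicate cell death.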 Values without a mark were called inactive. Calls of active or inactive are those of the source. The calls were made as follows: active = growth percent below 10; inactive = the rest.

These compounds were tested on MCF7 breast (assay: NCI-60 one-dose screen, 48 h (100 = growth as untreated, 0 = no growth, -100 = all killed)). Settings: 10 µM unless noted.

Point of comparison: `COC(=O)c1nc(-c2ccc(C)cc2)oc1N1CCOCC1`, growth 83%. Against it:
- C=C(C)[C@@H]1CC[C@]2(COC(=O)c3cccnc3)CC[C@]3(C)[C@H](CC[C@@H]4[C@@]5(C)CCCN(C(=O)c6cccnc6)C(C)(C)[C@@H]5CC[C@]43C)[C@@H]12 — lower, 25.6%
- O=S(=O)(c1ccc(NCSc2nc3ccccc3s2)cc1)c1ccc(NCSc2nc3ccccc3s2)cc1 — higher, 97.5%
- COc1ccc(S(=O)(=O)Oc2ccc(-c3sc4cc(OS(=O)(=O)c5ccc(OC)cc5)ccc4c3C(=O)c3ccc(OCCN4CCCCC4)cc3)cc2)cc1 — higher, 91.3%
- Nc1nc(N)c2c(n1)NC(c1cccc(Nc3ccnc4cc(C(F)(F)F)ccc34)c1)CC(c1ccc(Cl)cc1)=N2 (stereo not given) — lower, 16.1%
- COC(=O)[C@H]1Cc2c([nH]c3ccccc23)[C@H](c2ccc3c(c2)OCO3)N1 — higher, 93.3%
- [2H]C([2H])([2H])Oc1c(F)cccc1/C=C/C(=O)/C=C(O)/C=C/c1cccc(F)c1OC([2H])([2H])[2H] — lower, 74.5%
- C=C(C)[C@@H]1CCC[C@]2(C(=O)OC)CC[C@]3(C)[C@@H](CC[C@@H]4[C@@]5(C)CCCNC(C)(C)[C@@H]5CC[C@]43C)[C@@H]12 — higher, 86.5%
- O=C(Nc1ncc(Cc2ccccc2)s1)c1ccc2c(c1)OCCO2 — lower, 10.8%
- COc1ccc(-c2cc(-c3ccc(Nc4nc(Nc5ccc(Cl)cc5)nc(Nc5ccc(Cl)cc5)n4)cc3)no2)cc1 — lower, 60.6%
- CNC(=O)c1cc(Oc2ccc3nc(NC(=O)NC(C)C)sc3c2)ccn1 — lower, 53.9%
- O=C1NCCS(=O)(=O)/C1=C\C=C\c1cccc(C(F)(F)F)c1 — lower, 18.2%
- NCCNc1ccc([N+](=O)[O-])cc1 — higher, 101%
- Clc1ccc2c(NCCCn3cnc4c(N5CCCC5)nc(Cl)nc43)ccnc2c1 — higher, 91.9%
- O=C(/C=C/c1ccc(Cl)cc1)c1ccc(Nc2ccnc3cc(Cl)ccc23)cc1 — lower, 78.6%
- Oc1c(Cl)cc(Cl)c2ccc(CN3CCNCC3)nc12 — lower, 34.4%
- O=C1c2ccccc2C(=O)c2cc(Cn3c[n+](Cc4ccc5ccccc5c4)c4ccccc43)ccc21 — lower, 39.9%
- CC(C)(C#N)c1cc(C(=O)Nc2cc(Nc3ncccc3-c3ncnc4nc[nH]c34)ccc2F)cc(C(F)(F)F)c1 — lower, 57.4%
- CC(C)n1cc(C2=C(c3cccc4ccccc34)C(=O)NC2=O)c2cc(Br)ccc21 — lower, 76.1%
- O=CN1N=C(c2cccc(Nc3ccncc3)c2)CC1c1ccc2c(c1)OCO2 (stereo not given) — lower, 81.7%
- CC(=O)Cc1nsc(NC(=O)c2cc(-c3cc(Cl)ccc3Cl)oc2C)n1 — higher, 97.7%
- O=C(O)COc1ccc(F)cc1 — higher, 95.8%
- CC(Cc1cccc2ccccc12)C(N)=O (stereo not given) — higher, 93%
- NC(=N\N=C/c1ccc(Cl)cc1Cl)/C(N)=N\N=C/c1ccc(Cl)cc1Cl — higher, 87%
- CCOC(=O)CC1C(CNC(=O)NC)OC(n2cnc3c(NC(=O)Nc4ccccc4)ncnc32)C1O[Si](C)(C)C(C)(C)C (stereo not given) — lower, 18.1%
- CCc1ccc(Cc2cnc(NC(=O)c3cc(C)oc3C)s2)cc1 — lower, 16.5%
- CNc1nc2ncc(-c3c(C)noc3C)cc2n1Cc1ccccc1 — lower, 18.6%
- CCCCC1=C(Br)C(=O)c2ncccc2C1=O — higher, 89.5%
- Cc1ccc2nc(/C=C/c3ccc(N(C)C)cc3)cc(C)c2c1 — lower, 10.1%
- CCN(CC)c1ccc(/C=N/NC(=O)c2ccccc2Nc2ccnc(C(F)(F)F)c2)c(O)c1 — lower, 20.4%
- COc1cc2ncnc(Nc3ccc(S(=O)(=O)Nc4cc(C)on4)cc3)c2cc1OCCCN1CCOCC1 — higher, 96.1%
- COc1ccc(-c2cc(-c3ccc(N(C)C)cc3)nc(NC(=O)c3cccnc3)n2)cc1 — lower, 81.9%
- CC(=O)/C(Br)=C/c1ccc(Br)o1 — lower, 33%
- N#CC1=C(N)Oc2c(ccc3cccnc23)C1c1ccccc1 (stereo not given) — lower, 24.6%
- Cc1ccc(S(=O)(=O)N(CCC(=O)O)c2ccccc2)cc1 — higher, 91.8%
- OC1CSSC1Cn1cnc2c(Nc3ccc(F)c(Cl)c3)ncnc21 (stereo not given) — lower, 45.7%
- COc1cc2c(c(OC)c1OC)C(=O)CC(c1cccc(C(=O)Nc3ccc(Br)cc3)c1)O2 (stereo not given) — lower, 42.9%

`C=C1C(=O)O[C@H]2[C@H]1CC/C(CNC(=O)/C=C/c1cc(OC)c(OC)c(OC)c1)=C\CC[C@@]1(C)O[C@@H]21` was tested, and the growth was -8.09% (active).
In the case of `CCCS(=O)(=O)Nc1cccc(Nc2ncnc3cc(NC(=O)CCl)ccc23)c1Cl`, the growth is reported as -13% (active).
`Nc1ncc(-c2ccc3ncnc(N4CCc5cc(F)c(Cl)cc54)c3c2)cc1C(F)(F)F` was tested, and the growth was 8.11% (active).
